High-throughput results from PubChem BioAssay.
L3MBTL1 block: inhibitors of human L3MBTL1 | AlphaScreen L3MBTL1–H3K9me1 peptide binding | Potency, µM (doses to about 57.1 µM), inactives show top-dose activity, negative = inhibition, actives largely listed as inhibitors | 230,000 tested, 0.66% active; further: potency means the concentration at half of the fitted maximal effect; on the % scale 0 is the no-effect control and ±100 the full control effect; nearly all actives have a fitted effect of over 60% in size
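Displacement of a biotinylated histone H3(1-15) peptide monomethylated at Lys9 (75 nM) from L3MBTL1 (50 nM) was measured by AlphaScreen after a 30 min room-temperature compound incubation; cefsulodin titration served as intraplate control.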
PI5P4Ka inh: PI5P4K alpha (human) kinase inhibition; P48426; PI5P4Kalpha enzyme, ADP-Glo luminescence, 60 min; hits give low values; max response, %; 330,000 tested, 1.2% active; active means max response of -50% or lower; inconclusive means between -30% and -50%; inactive means -30% or higher; further: value at the top dose of about 77 µM; on the % scale 0 is the no-effect control and ±100 the full control effect
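ADP-Glo luminescence end-point read after a 60 min room-temperature kinase reaction of PI5P4Kalpha plus substrate, initiated with ATP at 5 microM final. Buffer: 0.038 M HEPES pH 7.4, EGTA, 0.1% CHAPS, 5% DMSO.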
JMJD2A Tudor inh: blocks the human JMJD2A Tudor domain | O75164 | AlphaScreen JMJD2A-Tudor / H3K4me3 peptide binding | Potency, µM (top dose mostly 114 µM), inactives show top-dose activity change, negative = inhibition, most hits filed as inhibitors | 390,000 tested, 4.4% active | AID 504339; further: potency means the concentration at half of the fitted maximal effect; on the % scale 0 is the no-effect control and ±100 the full control effect; nearly all actives have a fitted effect of over 50% in size
JMJD2E inh: blocks human JMJD2E demethylase activity. B2RXH2. JMJD2E catalytic domain, FDH-coupled NADH fluorescence (FDH is formaldehyde dehydrogenase). Potency, µM (highest dose often 57.1 µM), for inactives: at the highest dose activity change, negative = inhibition, actives largely listed as inhibitors. 230,000 tested, 1.6% active. AID 2147; active means well fitted inhibition curve with a large enough effect, not every such curve was filed as active; inconclusive means small, poorly fitted or top-dose-only effect, or another doubt; inactive means no such curve, though single readings can be large or run the other way;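 further: potency means the concentration at half of the fitted maximal effect; 0% = wells with enzyme and -100% = buffer wells without enzyme; nearly all actives have a fitted effect of over 50% in size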
BAZ2B block: inhibitors of human BAZ2B bromodomain; Potency, µM (highest dose often 114 µM), inactives show at the top dose activity change, negative = inhibition, most hits filed as inhibitors; 360,000 tested, 4.4% active; Q9UIF8; AlphaScreen BAZ2B-H3K14Ac peptide displacement; AID 504333; further: potency means the concentration at half of the fitted maximal effect; on the % scale 0 is the no-effect control and ±100 the full control effect; nearly all actives have a fitted effect of over 60% in size
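AlphaScreen displacement: compounds (up to 110uM) incubated 30 min at room temperature with a preformed 50 nM BAZ2B/50 nM biotinylated H3K14Ac peptide complex in PBS pH 7.4 with Tween-20. Donor and acceptor beads at 10 ug/mL final added, 20 min light-protected before reading.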
HP1b binding inh: inhibitors of HP1-beta chromodomain binding to methylated histone tails | P83916 | AlphaScreen HP1-beta / biotin-H3K9me3 peptide binding | Potency, µM (doses to about 114 µM), for inactives: at the top dose activity change, negative = inhibition, most hits filed as inhibitors | 390,000 tested, 0.56% active | AID 540317; further: potency means the concentration at half of the fitted maximal effect; nearly all actives have a fitted effect of over 70% in size
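Compound inhibition of the preformed complex between 50 nM HP1-beta and 50 nM biotinylated H3K9me3 peptide was read by AlphaScreen. Buffer was PBS pH 7.4 with 0.01% Tween-20. Incubations ran 30 min at room temperature, with 10 ug/mL donor/acceptor beads.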
An asterisk follows results filed as active; ? = inconclusive; . = no result given; [ ] = another dose, or the depositor's remark. Most compounds without a hit are left out; they make up all but 5.7% or so of the library. Unless noted, the call rests on the fitted dose curve; in most records, active means well fitted inhibition curve with a large enough effect; inconclusive means small, poorly fitted or top-dose-only effect; inactive means no such curve, though single readings can be large or run the other way.

SMILES	L3MBTL1 block	PI5P4Ka inh	JMJD2A Tudor inh	JMJD2E inh	BAZ2B block	HP1b binding inh
CCN(CC)Cc1ccc(OC)c(Cl)c1	1.5%	3.1	1.1%	2.0%	-12.3%	32.8%
COc1cccc(-c2cnc(NCc3cc(Cl)ccc3O)n2C)c1	?	.	4.47µM*	?	39.8µM*	?
Cc1ccc2[nH]c3c(c2c1)CN(C(=O)CN1CC(C)OC(C)C1)CC3 (centres undefined)	-8.0%[11.4 µM]	0.4	-20.5%[11.4 µM]	-7.5%	-1.8%	31.4%
CC(C)CCn1c(=O)c2sccc2n2c(CCCC(=O)NCCc3ccccc3)nnc12	.	.	-6.2%	.	-23.2%	37.3%
O=C(CCCCC(=O)NC1CCCC1)NC1CCCC1	6.4%	5.0	-16.7%[57.1 µM]	5.3%	7.3%	32.6%
COc1ccc(-c2cnnc(N/N=C/c3ccc(C)o3)n2)cc1	-6.6%	-17.1	14.1µM*	-2.6%	-2.9%	-21.0%
COc1cccc(C(=O)Oc2ccccc2/C=C\C(=O)c2cc3ccccc3o2)c1	-12.2%	2.5	-30.8%	-2.4%	?	5.7%
Cc1cc(C)nc(Sc2nc(Cl)nc(N(c3ccccc3)c3ccccc3)n2)n1	.	-27.5	6.31µM*	-4.2%	?	40.7%
COc1ccc2c(Cl)c(C(=O)N/N=C3\CCCC(=O)C3)sc2c1	6.2%	?	-35.6%	17.8µM*	-17.2%	-16.6%
COc1ccc(C2CC(=O)Oc3c(C(CCN4CCCC(C)C4)c4ccc(N(C)C)cc4)c(OC)cc(OC)c32)cc1 (centres undefined)	.	8.6	14.1µM*	-11.8%	14.1µM*	14.1µM*
Cc1sc(N)nc1-c1ccc(Oc2ccccc2)cc1	-5.7%	4.7	?	.	50.1µM*	-19.9%
O=C(NNS(=O)(=O)c1ccc(F)cc1)c1cc2ccccc2cc1O	.	-0.1	-30.4%	.	-15.7%	22.5%
N#Cc1nc(COc2ccc(Br)cc2)oc1N1CCCC1	?	-2.1	?	-1.8%	25.1µM*	?
O=C(O)c1cnn2c(C(F)(F)F)cc(-c3ccco3)nc12	-6.3%	.	20µM*	?	-31.5%	20.5%
COc1ccc2ccccc2c1/C=N\NC(=O)c1ccc(C)s1	.	?	-18.5%	.	-3.4%	52.2%
CC1(C)CC(=O)C(N=Nc2cccnc2)=C(O)C1	.	0.8	35.5µM*	-11.0%	-5.8%	3.7%
COc1ccc(-n2c(Cc3cccn3C)nnc2SCC(=O)Nc2ccc(F)cc2F)cc1	-0.7%	-2.0	?	-10.9%	?	-1.3%
COc1ccccc1C(=O)NC(=S)NNC(=O)c1sc2ccccc2c1Cl	-15.1%	-52.0*	-19.3%	0.8%	-4.0%	-24.2%
CC1CCN(C(=O)C2CCN(CCCc3ccccc3)CC2)CC1	-5.0%	.	.	-3.1%	?	.
CC(Nc1cccc2ccccc12)C(=O)N/N=C/c1ccc([N+](=O)[O-])cc1 (centres undefined)	-26.5%	2.1	?	8.2%	?	?
CC(Oc1ccc(Cl)cc1Cl)C(=O)Nc1cccc(O)c1 (centres undefined)	2.2%	-5.2	-4.9%	-5.8%	-21.0%	42.5%
CCOC(=O)C1=C(C)NC2=C(C(=O)c3ccccc32)C1c1ccc([N+](=O)[O-])o1 (centres undefined)	-27.6%	-15.0	22.4µM*	8.5%	11.2µM*	50.1µM*
Nc1cccn2c(-c3ccc(Cl)cc3)cnc12	-4.1%	-20.7	-5.3%[11.4 µM]	?	50.1µM*	?
COc1ccc(-n2cc(CNCC3CCOCC3)c(-c3cccc(F)c3)n2)cc1	-12.6%	-2.4	-4.8%	?	-8.7%	60.7%
Cc1cccc(C)c1NC(=O)c1sc(-n2nc(C)c(Cc3ccc4c(c3)OCO4)c2C)nc1C	.	.	-18.9%	.	-3.5%	40.9%
SMILES	L3MBTL1 block	PI5P4Ka inh	JMJD2A Tudor inh	JMJD2E inh	BAZ2B block	HP1b binding inh
Nc1ncc(S(=O)(=O)NCc2ccccc2F)cn1	.	.	1.0%	.	-0.5%	22.2%[57 µM]
Cc1ccc(N2C(=O)N3[C@H](c4ccc(Cl)cc4)[C@@H]4C(=O)N(C5CCCCC5)C(=O)[C@@H]4[C@]3(Cc3ccccc3)C2=O)cc1	-1.4%	-23.4	-11.8%	.	-23.2%	19.1%
CC(=O)NC(c1ccc(C)cc1)c1cc(Cl)c2cccnc2c1O (centres undefined)	13.1%	-0.8	-28.8%	.	0.3%	32.8%
O=C(Nc1ccc(F)cc1F)c1cc(-c2ccco2)nc2ccccc12	.	?	-11.7%	.	4.5%	17.3%
CCOC(=O)Cc1csc(NC(=O)c2cc(OC)cc(OC)c2)n1	5.4%	-8.4	79.4µM*	0.8%	7.8%	25.0%
O=C(/C=C/c1ccccc1)CC(=O)c1ccccc1O	-26.6%	0.8	25.1µM*	?	?	-23.5%
COC(=O)c1cnc(N2CCN(c3ccccc3F)CC2)c2ccccc12	.	.	90.3%	.	37.0%	116.6%[57 µM]
CSc1ccc(/C=N/N2CCN(Cc3ccc(C)cc3C)CC2)cc1	?	8.2	56.2µM*	-8.0%	44.7µM*	-22.4%
Cn1c(CC(=O)Nc2ccc(Cl)c(Cl)c2)n[nH]c1=S	-23.5%	-6.0	-11.0%	-9.8%	-1.7%	12.1%
CCOc1cc(/C=N/NC(=O)c2ccccn2)ccc1OC(=O)c1cccs1	.	2.6	-16.4%	.	-0.5%	33.5%
COc1ccc(C(=O)Sc2nncc3ccccc23)cc1	-5.1%	0.0	?	-22.7%	70.8µM*	10.8%
COC(=O)c1ccc(C2NC(C(=O)O)CS2)cc1 (centres undefined)	.	.	6.31µM*	?	?	-63.1%
COc1cccc(C2c3c(ncn(CCCN4CCOCC4)c3=N)Oc3ccc4ccccc4c32)c1 (centres undefined)	.	.	28.2µM*	.	.	.
Clc1ccccc1OCCCCn1ccnc1	-6.8%	.	-23.2%	9.2%	-3.7%	11.1%
CC1CCN(CCCn2c(=S)[nH]c3c(sc4ccc([N+](=O)[O-])cc43)c2=O)CC1	15.1%	6.5	-12.7%	-15.5%	-16.8%	27.9%
Cc1ccc(C(=O)N2CCN(c3cc4c(cc3[N+](=O)[O-])n(C)c(=O)n4C)CC2)cc1	4.0%	.	-8.3%	9.3%	50.1µM*	9.1%
Cc1ccc(NC(=O)Cn2cc(C(=O)c3ccco3)c3ccccc32)cc1	.	.	-7.1%	.	29.1%	86.5%
O=C(Nc1ccc(N2CCOCC2)cc1)c1cc2c(s1)CCCC2	-24.8%	0.8	?	10.0%	39.8µM*	-0.2%
O=c1c2ccccc2n2c(=S)[nH]nc2n1-c1ccccc1	.	-22.6	3.16µM*	.	?	?
CCCCNC(=O)c1cccc(-n2cnc3cccnc32)c1C	.	.	-5.5%	.	-5.4%	13.0%
CCn1c(O)c(C=C2N=c3ccccc3=N2)sc1=S	.	3.2	-3.6%	-6.8%	0.2%	47.3%
CCc1nn(CC(=O)N2CCN(c3cccc(C(F)(F)F)c3)CC2)c(=O)c2cccn12	.	.	?	.	70.8µM*	17.2%
CCCN(CC(=O)Nc1ccccc1C)C(=O)c1cnc(C)cn1	.	5.7	-4.8%	.	.	36.5%
